Test results: PMC8384837, “Expanding the binding specificity for RNA recognition by a PUF domain”

Assays:
Experiment in all cases: yeast three-hybrid, YBZ-1, SC-Leu-His + 0.5 mM 3-AT, 4 days
Conditions in all cases: tags: N-Gal4 AD-HA kept; label: inside an RPR1-promoter hybrid RNA with tandem MS2 sites; ssRNA
[1] = molecular target: PUM1 PUF domain R1-RGV (Homo sapiens, UniProt Q14671 828-1176, S863R;R864G;Q867V)
In short: (§1)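 The interaction score is the log change in variant frequency from input to selection. Scores were computed in log2 with a pseudocount of 1 for absent variants, using Illumina sequencing of PCR-amplified repeat regions. The input came from four days on SC-Leu and the selection from four days on SC-Leu-His + 0.5 mM 3-AT. The cells were strain YBZ-1 (LexA–MS2 coat fusion, HIS3 reporter) co-expressing Pumilio-1 PUF domain libraries and matching RNA elements from a centromeric plasmid.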

[2] = molecular target: PUM1 PUF domain R1-HWR (Homo sapiens, UniProt Q14671 828-1176, S863H;R864W;Q867R)
In short: as §1

[3] = molecular target: PUM1 PUF domain R5-GTQ (Homo sapiens, UniProt Q14671 828-1176, C1007G;R1008T)
In short: as §1

[4] = molecular target: PUM1 PUF domain R5-RYA (Homo sapiens, UniProt Q14671 828-1176, C1007R;R1008Y;Q1011A)
In short: as §1

[5] = molecular target: PUM1 PUF domain R5-KGE (Homo sapiens, UniProt Q14671 828-1176, C1007K;R1008G;Q1011E)
In short: as §1

[6] = molecular target: T1, PUM1 PUF domain R6-IFM (Homo sapiens, UniProt Q14671 828-1176, N1043I;Y1044F;Q1047M)
T1 sequence: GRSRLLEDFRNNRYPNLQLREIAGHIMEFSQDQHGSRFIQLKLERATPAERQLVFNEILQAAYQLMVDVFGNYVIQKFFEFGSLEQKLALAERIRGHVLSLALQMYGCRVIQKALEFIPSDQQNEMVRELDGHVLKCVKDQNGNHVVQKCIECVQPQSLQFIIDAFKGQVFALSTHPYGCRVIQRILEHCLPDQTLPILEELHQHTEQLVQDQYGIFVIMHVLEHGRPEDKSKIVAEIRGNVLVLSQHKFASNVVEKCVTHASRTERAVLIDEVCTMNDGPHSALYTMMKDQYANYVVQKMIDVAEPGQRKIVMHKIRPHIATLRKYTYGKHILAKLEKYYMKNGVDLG
In short: as §1

[7] = molecular target: PUM1 PUF domain R7-RSV (Homo sapiens, UniProt Q14671 828-1176, S1079R;N1080S;E1083V)
In short: as §1

[8] = molecular target: PUM1 PUF domain R7-LNG (Homo sapiens, UniProt Q14671 828-1176, S1079L;E1083G)
In short: as §1

[9] = molecular target: PUM1 PUF domain R8-QWC (Homo sapiens, UniProt Q14671 828-1176, N1122Q;Y1123W;Q1126C)
In short: as §1

[10] = molecular target: PUM1 PUF domain R8-MFR (Homo sapiens, UniProt Q14671 828-1176, N1122M;Y1123F;Q1126R)
In short: as §1

[11] = molecular target: PUM1 PUF domain R7-KRC (Homo sapiens, UniProt Q14671 828-1176, S1079K;N1080R;E1083C)
In short: as §1

GGCUAGAACUAGUGGAUCCCCCGGCGCCCGGCGGCUCGAGCCCGGGUAAGUGUAAAUUGUCUGCAUGCCGCCGGGCGCCAUGCCUGCAGGUCGACUCUAGAAAACAUG
binding signal [1]: 2.5 log2 enrichment (interaction score)
binding signal [2]: 3.32 log2 enrichment (interaction score)

GGCUAGAACUAGUGGAUCCCCCGGCGCCCGGCGGCUCGAGCCCGGGUAAGUGUUAAUAGUCUGCAUGCCGCCGGGCGCCAUGCCUGCAGGUCGACUCUAGAAAACAUG
binding signal [3]: 2.42 log2 enrichment (interaction score)
binding signal [4]: 4.8 log2 enrichment (interaction score)

GGCUAGAACUAGUGGAUCCCCCGGCGCCCGGCGGCUCGAGCCCGGGUAAGUGUCAAUAGUCUGCAUGCCGCCGGGCGCCAUGCCUGCAGGUCGACUCUAGAAAACAUG
binding signal [5]: 5.15 log2 enrichment (interaction score)
binding signal [4]: 4.95 log2 enrichment (interaction score)

GGCUAGAACUAGUGGAUCCCCCGGCGCCCGGCGGCUCGAGCCCGGGUAAGUGAAAAUAGUCUGCAUGCCGCCGGGCGCCAUGCCUGCAGGUCGACUCUAGAAAACAUG
binding signal [6]: 6.96 log2 enrichment (interaction score)

GGCUAGAACUAGUGGAUCCCCCGGCGCCCGGCGGCUCGAGCCCGGGUAAGUUUAAAUAGUCUGCAUGCCGCCGGGCGCCAUGCCUGCAGGUCGACUCUAGAAAACAUG
binding signal [7]: 2.32 log2 enrichment (interaction score)
binding signal [8]: 6.18 log2 enrichment (interaction score)

GGCUAGAACUAGUGGAUCCCCCGGCGCCCGGCGGCUCGAGCCCGGGUAAGCGUAAAUAGUCUGCAUGCCGCCGGGCGCCAUGCCUGCAGGUCGACUCUAGAAAACAUG
binding signal [9]: 2.08 log2 enrichment (interaction score)
binding signal [10]: 5.35 log2 enrichment (interaction score)

GGCUAGAACUAGUGGAUCCCCCGGCGCCCGGCGGCUCGAGCCCGGGUAAGUCUAAAUAGUCUGCAUGCCGCCGGGCGCCAUGCCUGCAGGUCGACUCUAGAAAACAUG
binding signal [11]: 4.66 log2 enrichment (interaction score)
binding signal [7]: 1.68 log2 enrichment (interaction score)
